Measurements taken from PubChem BioAssay (EPA / NIEHS).
Where a structure was tested more than once in an assay, its records may differ in their call. Calls of active or inactive are those of the source. The calls were made as follows: active = hit-call score of the fitted dose curve at least 0.9, where 1 is the maximum; inactive = score below 0.9.

target: Cellular tumor antigen p53 (Homo sapiens) (UniProt P04637); assay: ATG_p53_CIS: Attagene CIS-FACTORIAL HepG2 Assay for human p53 Transcription Factor (AID 2282994); conditions: HepG2 p53 cis-element reporter, Attagene mRNA; actives raise or lower the signal
Sequence (P04637 whole entry, looked up): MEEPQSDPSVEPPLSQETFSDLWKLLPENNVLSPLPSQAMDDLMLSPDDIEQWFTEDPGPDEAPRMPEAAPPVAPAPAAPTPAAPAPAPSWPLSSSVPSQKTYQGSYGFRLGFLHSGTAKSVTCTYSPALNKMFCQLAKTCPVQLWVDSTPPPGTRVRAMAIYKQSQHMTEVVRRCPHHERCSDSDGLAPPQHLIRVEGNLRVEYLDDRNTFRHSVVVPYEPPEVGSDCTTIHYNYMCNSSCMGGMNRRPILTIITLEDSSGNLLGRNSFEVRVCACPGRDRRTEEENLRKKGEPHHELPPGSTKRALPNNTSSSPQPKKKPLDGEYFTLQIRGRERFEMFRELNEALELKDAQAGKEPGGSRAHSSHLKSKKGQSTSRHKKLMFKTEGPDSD
Protocol: ATG_CIS is a cell-based, multiplexed-readout assay that uses HepG2, a human liver cell line, with measurements taken at 24 hours after chemical dosing in a 24-well plate.ATG_p53_CIS is one of 52 assay component(s) measured or calculated from the ATG_CIS assay. It is designed to make measurements of mRNA induction, a form of inducible reporter, as detected with fluorescence intensity signals by Reverse transcription polymerase chain reaction (RT-PCR) and Capillary electrophoresis technology.Data from the assay component ATG_p53_CIS was analyzed into 1 assay endpoint. This assay endpoint, ATG_p53_CIS, was analyzed with bidirectional fitting relative to DMSO as the negative control and baseline of activity. Using a type of inducible reporter, measures of mRNA for gain or loss-of-signal activity can be used to understand the reporter gene at the transcription factor-level as they relate to the gene TP53. Furthermore, this assay endpoint can be referred to as a primary readout, because this assay has produced multiple assay endpoints where this one serves a reporter gene function. To generalize the intended target to other relatable targets, this assay endpoint is annotated to the dna binding intended target family, where the subfamily is tumor suppressor.
Human liver HepG2 cells are transiently transfected with multiple reporter transcription units (MRTUs) in 6-well plates using FuGene 6 reagent (Roche; 3 ml FuGene/1 mg DNA). The MRTU constructs are regulated by a cis-regulating element (promoter). […] A major difference between the CIS and TRANS system is that in CIS activities of endogenous TFs are measured, whereas the TRANS assay evaluates changes in activities of exogenous, chimeric NR-Gal4 proteins. […] At the end of 24 hour incubation, total RNA was isolated using TriZol reagent (Invitrogen). The isolated RNA is then reverse-transcribed using oligo(dT) primer and Mo-MLV reverse transcriptase (Invitrogen) with DNAse I (Ambion) treatment for 30 min. The one-tenth of the produced cDNA was amplified by PCR using Taq DNA polymerase (Invitrogen) and two reporter sequence-specific primers. The PCR products were fluorescently labeled by primer extension with 6-arboxyfluorescein (6-FAM) 5'-labeled reporter sequence-specific primer (2 min at 95 C, 20 s at 68 C and 10 min at 72 C) and these products were digested with 5U of HpaI (New England Biolabs) for 2h at 37 C. The fragments were purified using Qiaquick PCR columns (Qiagen), analyzed on an ABI 3130xL genetic analyzer (Applied Biosystems) with peak positions identified by using a set of X-rhodamine (ROX)-labeled MapMarker1000 molecular weight standards (BioVentures). The raw capillary electrophoresis data was processed using Attagraph software (Attagene).

Row | SMILES | outcome | AC50
1 | CC(C)(C)c1ccccc1OP(=O)(Oc1ccccc1)Oc1ccccc1 | inactive | 
2 | CCOP(=S)(OCC)SCS(=O)(=O)CC | inactive | 
3 | CCOS(=O)(=O)OCC | inactive | 
4 | CCCCN(CCCC)N=O | inactive | 
5 | COC(=O)C(F)(F)C(F)(F)OC(F)(C(F)(F)F)C(F)(F)OC(F)=C(F)F (stereo not given) | inactive | 12.7 µM (active)
6 | O=[N+]([O-])c1ccccc1 | inactive | 
7 | Oc1ccccc1Br | inactive | 
8 | CCCCC(CC)COC(=O)c1c(Br)c(Br)c(Br)c(Br)c1C(=O)OCC(CC)CCCC (stereo not given) | inactive | 
9 | Cc1cc(C)c(C(=O)P(=O)(c2ccccc2)c2ccccc2)c(C)c1 | inactive | 
10 | O=NN1CCCC1 | inactive | 
11 | CCOC(=O)c1ccccc1C(=O)OCC | inactive | 
12 | CC(C)CBr | inactive | 
13 | N#C/C=C/c1ccccc1 | inactive | 
14 | CCCCc1ccc(O)cc1 | inactive | 
15 | Cc1ccc(O)cc1C | inactive | 
16 | O=S(=O)(c1ccc(O)cc1)c1ccc(O)cc1 | inactive | 
17 | COC(N)=O | inactive | 
18 | CC(C)(C)OOC(C)(C)C | inactive | 
19 | Oc1ccc(I)cc1 | inactive | 
20 | CC(C)(C)c1ccc(O)cc1 |  | 170 µM (active)

Row | SMILES | outcome | AC50
21 | CCCN(CCC)c1c([N+](=O)[O-])cc(C(C)C)cc1[N+](=O)[O-] | inactive | 
22 | c1ccc2c(c1)sc1ccccc12 | inactive | 
23 | Clc1ccc(Oc2ccccc2)cc1 | inactive | 
24 | CC(C)Nc1ccc(Nc2ccccc2)cc1 | inactive | 
25 | N#Cc1c(-c2ccc(Cl)cc2)[nH]c(C(F)(F)F)c1Br | inactive | 
26 | CC1(C)CN=C(NN=C(/C=C/c2ccc(C(F)(F)F)cc2)/C=C/c2ccc(C(F)(F)F)cc2)NC1 | inactive | 
27 | Cc1ccc(C(=O)Cl)cc1 | inactive | 
28 | O=C(O)C(F)(OC(F)(F)C(F)(F)C(F)(F)F)C(F)(F)F (stereo not given) | inactive | 
29 | NC(=O)C(F)(F)C(F)(F)F | inactive | 
30 | CC(=O)c1ccc(-c2ccccc2)cc1 | inactive | 
31 | O=c1ssc(Cl)c1Cl | inactive | 
32 | [N-]=[N+]=[N-] | inactive | 
33 | COP(=O)(CCC(=O)NCO)OC | inactive | 
34 | Cc1ccc(N)cc1N | inactive | 
35 | c1ccc(OP(Oc2ccccc2)Oc2ccccc2)cc1 | inactive | 
36 | CCCCOCC1CO1 (stereo not given) | inactive | 
37 | c1cc2c3c(cccc3c1)CC2 | inactive | 
38 | Cn1[nH]nnc1=S | inactive | 
39 | c1nc[nH]n1 | inactive | 
